# Experimental data: ChEMBL document CHEMBL2218924, “A broad activity screen in support of a chemogenomic map for kinase signalling research and drug discovery” (Biochem J, 2013)
# Tests used:
# [1] = biological target: T1, Serine/threonine-protein kinase Sgk1 (Homo sapiens) (UniProt O00141); conditions: at 1 µM
# T1 sequence (whole entry): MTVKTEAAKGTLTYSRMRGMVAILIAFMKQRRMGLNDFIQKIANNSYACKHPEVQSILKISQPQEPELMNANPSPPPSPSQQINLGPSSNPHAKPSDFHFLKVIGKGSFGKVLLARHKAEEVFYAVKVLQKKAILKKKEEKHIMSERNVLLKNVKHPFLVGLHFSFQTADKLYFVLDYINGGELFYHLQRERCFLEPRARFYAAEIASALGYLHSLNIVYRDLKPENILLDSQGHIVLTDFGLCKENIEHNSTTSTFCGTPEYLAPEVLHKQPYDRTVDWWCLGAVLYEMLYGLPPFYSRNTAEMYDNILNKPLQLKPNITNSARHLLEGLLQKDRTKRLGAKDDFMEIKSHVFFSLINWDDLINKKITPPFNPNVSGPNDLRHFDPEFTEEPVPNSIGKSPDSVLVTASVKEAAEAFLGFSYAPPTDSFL
# [2] = biological target: T1, Serine/threonine-protein kinase Sgk1 (Homo sapiens); conditions: at 10 µM
# [3] = biological target: T2, Serine/threonine-protein kinase Sgk3 (Homo sapiens) (UniProt Q96BR1); conditions: at 10 µM
# T2 sequence (whole entry): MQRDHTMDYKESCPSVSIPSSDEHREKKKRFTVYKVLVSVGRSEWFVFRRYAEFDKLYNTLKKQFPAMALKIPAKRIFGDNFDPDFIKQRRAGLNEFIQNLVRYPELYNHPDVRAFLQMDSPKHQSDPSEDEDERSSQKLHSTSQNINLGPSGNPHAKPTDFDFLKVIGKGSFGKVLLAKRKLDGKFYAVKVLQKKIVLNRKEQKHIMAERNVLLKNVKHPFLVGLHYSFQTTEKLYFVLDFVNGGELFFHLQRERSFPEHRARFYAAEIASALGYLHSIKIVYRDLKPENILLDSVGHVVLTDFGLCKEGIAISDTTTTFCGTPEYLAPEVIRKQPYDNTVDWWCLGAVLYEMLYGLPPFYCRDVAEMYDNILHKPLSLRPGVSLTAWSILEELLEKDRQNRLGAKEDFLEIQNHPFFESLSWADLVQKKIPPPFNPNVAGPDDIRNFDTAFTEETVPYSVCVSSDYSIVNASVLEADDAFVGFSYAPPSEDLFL
# [4] = biological target: Serine/threonine-protein kinase SIK1 (Homo sapiens) (UniProt P57059); conditions: at 1 µM
# Chain of Serine/threonine-protein kinase SIK1 (Homo sapiens) (P57059 whole entry): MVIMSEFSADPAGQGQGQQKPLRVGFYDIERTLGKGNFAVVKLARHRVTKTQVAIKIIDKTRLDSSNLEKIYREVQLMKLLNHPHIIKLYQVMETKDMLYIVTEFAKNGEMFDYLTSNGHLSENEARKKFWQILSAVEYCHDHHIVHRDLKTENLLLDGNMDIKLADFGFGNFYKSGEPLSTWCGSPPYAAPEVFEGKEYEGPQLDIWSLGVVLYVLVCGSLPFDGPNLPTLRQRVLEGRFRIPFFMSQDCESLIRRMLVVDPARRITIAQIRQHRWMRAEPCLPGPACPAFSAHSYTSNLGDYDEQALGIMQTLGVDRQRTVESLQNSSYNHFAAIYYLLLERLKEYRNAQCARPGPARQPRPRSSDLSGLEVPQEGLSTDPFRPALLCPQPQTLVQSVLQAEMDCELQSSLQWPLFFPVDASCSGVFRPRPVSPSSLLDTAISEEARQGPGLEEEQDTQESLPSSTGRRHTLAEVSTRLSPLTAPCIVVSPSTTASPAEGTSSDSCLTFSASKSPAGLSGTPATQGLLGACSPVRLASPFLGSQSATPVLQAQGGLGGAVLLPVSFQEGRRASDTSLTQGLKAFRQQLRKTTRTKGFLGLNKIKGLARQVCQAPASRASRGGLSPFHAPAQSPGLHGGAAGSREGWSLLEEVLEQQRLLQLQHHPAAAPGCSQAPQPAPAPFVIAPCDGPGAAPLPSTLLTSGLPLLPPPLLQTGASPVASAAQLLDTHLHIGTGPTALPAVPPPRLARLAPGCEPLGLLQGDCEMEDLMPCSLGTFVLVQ
# [5] = biological target: T3, Mitogen-activated protein kinase 13 (Homo sapiens) (UniProt O15264); conditions: at 10 µM
# T3 sequence (whole entry): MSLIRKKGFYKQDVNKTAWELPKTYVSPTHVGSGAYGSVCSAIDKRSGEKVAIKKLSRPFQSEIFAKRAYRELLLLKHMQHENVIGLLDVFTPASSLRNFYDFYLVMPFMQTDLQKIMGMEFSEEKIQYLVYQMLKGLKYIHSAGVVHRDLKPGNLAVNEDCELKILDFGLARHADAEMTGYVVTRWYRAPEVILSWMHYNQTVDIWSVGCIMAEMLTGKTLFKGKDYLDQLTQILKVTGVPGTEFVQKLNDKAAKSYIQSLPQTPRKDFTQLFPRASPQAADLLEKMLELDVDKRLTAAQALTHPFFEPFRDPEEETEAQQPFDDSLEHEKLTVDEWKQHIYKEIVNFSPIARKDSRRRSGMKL
# [6] = biological target: T4, Serine/threonine-protein kinase Sgk2 (Homo sapiens) (UniProt Q9HBY8); conditions: at 1 µM
# T4 sequence (whole entry): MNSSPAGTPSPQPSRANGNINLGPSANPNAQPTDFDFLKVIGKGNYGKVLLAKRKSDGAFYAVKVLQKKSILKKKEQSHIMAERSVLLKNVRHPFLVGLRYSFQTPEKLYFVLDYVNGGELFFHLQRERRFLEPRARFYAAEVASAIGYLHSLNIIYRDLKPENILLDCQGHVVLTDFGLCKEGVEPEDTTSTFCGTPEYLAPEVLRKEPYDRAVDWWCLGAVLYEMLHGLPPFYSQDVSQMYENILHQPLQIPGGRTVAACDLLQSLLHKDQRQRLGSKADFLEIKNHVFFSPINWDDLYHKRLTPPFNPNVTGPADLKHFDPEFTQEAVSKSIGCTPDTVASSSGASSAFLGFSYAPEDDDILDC
# [7] = biological target: T4, Serine/threonine-protein kinase Sgk2 (Homo sapiens); conditions: at 10 µM
# [8] = biological target: T3, Mitogen-activated protein kinase 13 (Homo sapiens); conditions: at 1 µM
Compound,residual activity [1],residual activity [2],residual activity [3],residual activity [4],residual activity [5],residual activity [6],residual activity [7],residual activity [8]
COc1ccc(Cl)cc1NC(=O)Nc1cc(C)nc2ccccc12,80%,73%,78%,93%,,,,
O=C1NC(=O)C(c2c[nH]c3ccccc23)=C1c1c[nH]c2ccccc12,76%,65%,,81%,99%,78%,29%,
CC(C)N(CCC(=O)c1ccc2ccccc2c1)Cc1ccccc1,78%,100%,85%,79%,,,,
NC(=O)c1cccc(-c2cc(Nc3ccc(OC(F)(F)F)cc3)ncn2)c1,,159%,,96%,96%,92%,92%,
Cc1cc(C)c(/C=C2\C(=O)Nc3ccccc32)[nH]1,,,,,,80%,67%,124%
Nc1n[nH]c2nc3ccccc3nc12,,,,118%,98%,92%,45%,
O=S(=O)(NCCNC/C=C/c1ccc(Br)cc1)c1cccc2cnccc12,,,,137%,,,30%,
O=C1NC(=O)C(c2cn(CCCn3ccnc3)c3ccccc23)=C1Nc1ccccc1,46%,14%,,79%,,52%,12%,
O=S(=O)(c1cccc2cnccc12)N1CCCNCC1,84%,,,126%,,,67%,
